Hits are enriched below; roughly 0.94% of the tested compounds scored in any of these assays.
PriA SSB inh: inhibitors of Klebsiella pneumoniae PriA binding to SSB C-terminal tail, primary screen, biochemical, AlphaScreen; AlphaScreen SSBct-PriA binding, biotinylated peptide; PriA–SSB C-terminal tail interaction (Klebsiella pneumoniae); hit rate 0.6% among 430,000; inhibition, % at 33 µM; AID 1272365, 2023; in the data active means inhibition mostly above about 37%, no sharp cut-off; inactive means mostly below about 20%
Vc quorum ag-1: inducers of Vibrio cholerae quorum light production without autoinducers, primary screen, BH1578 luxS cqsA deficient, single point. V. cholerae BH1578 lux reporter, luminescence, 6 h. activation, % at 18.7 µM. hit rate 0.16% among 350,000. AID 588436, 2011; in the data active means activation mostly above about 9.7%, no sharp cut-off
MazF activator: activators of E. coli MazEF toxin-antitoxin RNase, primary screen, biochemical, fluorescence, uHTS; activation, % at 20 µM; Endoribonuclease toxin MazF (Escherichia coli (strain K12)), P0AE70; FAM/BHQ RNA-DNA oligo cleavage fluorescence, 5 h; hit rate 0.32% among 350,000; AID 504720, 2011; in the data active means activation above about 50%
Target sequence (P0AE70 whole entry, looked up): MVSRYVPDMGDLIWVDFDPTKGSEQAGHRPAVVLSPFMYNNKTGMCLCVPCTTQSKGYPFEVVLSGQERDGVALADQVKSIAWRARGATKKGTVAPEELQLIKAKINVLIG
Mtb hypoxia inh: PubChem AID 1159583 | fluorescence inhibition, % (no concentration beside the values) | M. tuberculosis hypoxia-regulated fluorescent reporter, fluorescence | hit rate 0.1% among 300,000; in the data active means fluorescence inhibition mostly above about 23%, no sharp cut-off; inactive means mostly below about 17%
Vc quorum ag-2: V. cholerae lux activation without autoinducers – BH1578 luxS cqsA deficient, cherry-pick, plate reader, dose response. shares compounds with Vc quorum ag-1. V. cholerae BH1578 lux reporter, luminescence, 6 h. activation, % at 50 µM. 620 tested, under 10 active. AID 602243, 2012; call rule not given here
HeLa tox: HeLa cell cytotoxicity, dose response, cytotoxicity control, 24 h, dry powder. shares compounds with Vc quorum ag-1. activity change, negative = cytotoxicity, % at 35 µM. 25 tested, under 10 active. HeLa viability, CellTiter-Glo ATP luminescence;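 active means signal drop with fitted half-maximal concentration at or below twice the highest valid dose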
A number is an active result; - = inactive; . = no result shown.

SMILES | PriA SSB inh | Vc quorum ag-1 | MazF activator | Mtb hypoxia inh | Vc quorum ag-2 | others
O=C(COC(=O)/C=C/c1ccc(OC(F)F)cc1)NC1CCCCCC1 | - | 9.5 | - | - | -
Cc1ccc(SCC2CSc3nc(=O)c4c(C)c(C)sc4n32)cc1 (stereo not drawn) | - | . | . | . | .
CCc1ccccc1NC(=O)C(=O)NCC1CCN(C(C)C)CC1 | - | . | . | . | .
COc1cc(NC(=S)NCCc2c[nH]c3ccccc23)c(OC)cc1Cl | - | - | - | - | .
CCCCn1c(=O)[nH]c(=O)c2c1nc(COc1ccc(C#N)cc1)n2CCC | - | - | - | - | -
COc1ccc(CC(=O)N2CCC(Nc3nc4ccccc4n3Cc3ccc(F)cc3)CC2)cc1 | - | 15.4 | - | - | -
Cc1ccc(C)c(OCCC(=O)OCC(=O)NC2CC2)c1 | - | - | - | - | -
COc1ccc(-c2nc(N)ncc2Oc2ccccc2Br)c(O)c1 | - | 35.7 | - | . | -
c1ccc(-c2ccc(CN3Cc4ccccc4-n4nncc4C3)cc2)cc1 | . | 249.0 | - | . | -
COc1ccc(OC)c(S(=O)(=O)N2CCC(C(=O)N3CCc4ccccc4C3)CC2)c1 | - | - | - | - | -
COc1cc(C(=O)Nc2ccc(NC(=O)C(C)C)nc2)cc(OC)c1OC | - | 6.7 | - | . | -
O=C(CN1CCN(c2ccc(F)cc2)CC1)Nc1cc(Cl)ccc1Cl | - | . | . | . | .
Cc1nn(-c2ccccc2)c(C)c1NC(=O)COC(=O)c1cccc(OC(F)F)c1 | - | - | - | - | -
Cc1cc(=O)[nH]c(SCC(=O)Nc2ncc(Cc3cccc(Cl)c3Cl)s2)n1 | - | . | . | . | .
COc1ccc(Nc2cc(C)nc(N3CCN(S(=O)(=O)Cc4ccccc4)CC3)n2)cc1 | - | . | . | . | .
COc1ccc(N2CC(C(=O)Nc3cc(C(F)(F)F)ccc3N3CCCC3)CC2=O)c(OC)c1 (stereo not drawn) | - | - | - | - | -
O=C(NC1CC1)c1ccc(Cn2c(=O)[nH]c3ccccc3c2=O)cc1 | - | . | . | . | .
COc1ccc(CNC(=O)N2CCC(Cn3nc(C)cc3C)CC2)cc1OC | - | . | . | . | .
O=C(c1ccsc1)N1CCC(Oc2ncccc2Cl)CC1 | - | . | . | . | .
COCCNC(=S)N(CCCO)Cc1cc2cc3c(cc2[nH]c1=O)OCCO3 | - | 389.4 | - | - | -
CCCOc1ccc(-c2nc(C#N)c(N3CCN(CC)CC3)o2)cc1 | - | - | - | . | -
CCC1NCCNC1=O (stereo not drawn) | - | . | . | . | .
CCCCCCCCCCSCc1ccc(O)c2ncccc12 | - | . | . | . | .
COc1ccc(C(=O)O)cc1S(=O)(=O)Nc1cccc(C(F)(F)F)c1 | - | 16.7 | - | - | -
N#Cc1cn(CC(=O)O)c(=O)[nH]c1=O | - | . | . | . | .
SMILES | PriA SSB inh | Vc quorum ag-1 | MazF activator | Mtb hypoxia inh | Vc quorum ag-2 | others
Cc1nc2ccc(NC(=O)c3ccccc3S(C)(=O)=O)cc2s1 | - | . | . | . | .
COc1ccc(C)c2sc(N3CCCC3)nc12 | - | 27.8 | - | - | -
CCCCN(C(=O)c1oc2ccc(OCC)cc2c1C)c1c(N)n(CCCC)c(=O)[nH]c1=O | - | - | - | . | .
CCOC(=O)CSc1nc(C)cc(C)c1C#N | - | 16.7 | - | - | -
CCOC(=O)/C(=C/C=C1\Sc2cc(C)c(C)cc2N1CC)C(C)=O | - | - | - | - | .
CC(=O)Nc1ccc2nc(-c3cccnc3)[nH]c2c1 | - | 75.4 | - | - | -
Cc1ccc(-n2nnc(C(=O)OCc3nc(-c4ccccc4C)oc3C)c2C)cc1 | - | . | . | . | .
CO/N=C/c1ccc(N2CCN(C(=O)c3ccc(F)cc3)CC2)c([N+](=O)[O-])c1 | . | - | - | . | .
CCOC(=O)c1cnc2nc(C(F)(F)F)[nH]n2c1=O | - | 16.7 | - | - | -
N#Cc1nc(-c2ccc(OCc3ccc(Cl)cc3)cc2)oc1NCc1cccnc1 | - | 16.7 | - | - | -
COc1cc(COCC2CCN(Cc3ccc(F)c(F)c3)CC2)cc(OC)c1 | - | . | . | . | .
O=C(Nc1ccc(Cl)cc1)N(CCCN1CCOCC1)Cc1cccs1 | - | - | - | - | .
COc1ccccc1CNC(=O)c1ccc(S(=O)(=O)N(C)c2ccccc2)cc1 | - | - | - | - | -
CCN(CC)c1ccc(Nc2nc(N3CCOCC3)c3ccccc3n2)cc1 | - | - | - | - | .
CS(=O)(=O)Cc1ccc(C(=O)Nc2nc(-c3ccccn3)cs2)cc1 | - | . | . | . | .
O=C(NCc1ccco1)C1CCCN1S(=O)(=O)c1ccc2ccccc2c1 (stereo not drawn) | - | - | - | - | -
CC(=O)N1N=C(c2ccccc2)CC1c1ccccc1[N+](=O)[O-] (stereo not drawn) | - | - | - | - | .
CNC(=O)c1cc2cc(OC)ccc2n1CCN(Cc1ccccc1)Cc1ccccc1 | - | 25.0 | - | . | -
O=C(COC(=O)[C@H](Cc1c[nH]c2ccccc12)NC(=O)c1ccc(Cl)cc1)Nc1ccc2c(c1)OCO2 | - | - | - | - | -
CCC(=O)c1coc2ccc(O)cc12 | - | 25.0 | - | . | -
Cc1cc(N2CCC(C)CC2)nc2ccc(N3C(=O)CCC3=O)cc12 | - | - | - | . | -
CS(=O)(=O)c1ccc(-c2cccc(NC(=O)c3ccc(Cl)nc3)c2)nn1 | - | . | . | . | .
COc1cccc2sc(N(C)CC(=O)Nc3cccc(OC(F)F)c3)nc12 | - | . | . | . | .
Cn1cnc(S(=O)(=O)NCC2(c3cccs3)CCOCC2)c1 | - | . | . | . | .
CCOC(=O)N1CCC(NC(=O)Cc2c(C)nc(SCc3ccccc3)[nH]c2=O)CC1 | - | . | . | . | .
SMILES | PriA SSB inh | Vc quorum ag-1 | MazF activator | Mtb hypoxia inh | Vc quorum ag-2 | others
CSc1ccc(C#N)cc1NC(=O)c1ccc(Cl)cc1Cl | - | 185.7 | - | . | -
CCOC(=O)Nc1ccc(S(=O)(=O)Nc2cc(C)nc(C)n2)cc1 | - | - | - | - | -
Cn1cccc(C(=O)NCCC2CCCCN2S(=O)(=O)c2cccs2)c1=O (stereo not drawn) | - | . | . | . | .
O=S(=O)(Nc1ccc(-c2ccc3nncn3n2)cc1)c1ccccc1Cl | - | - | - | - | .
O=C(COC(=O)/C=C/c1ccccc1)NC1CCCC1 | - | 528.9 | - | - | -
O=C(Nc1nnc(C(F)(F)F)s1)C1COc2ccccc2O1 (stereo not drawn) | - | - | - | . | -
O=C(NCC1(O)CCc2ccccc2C1)c1cccs1 (stereo not drawn) | - | . | . | . | .
O=C(OCC(=O)c1ccccc1Br)c1ccccn1 | - | - | - | . | .
CCC(Oc1ccccc1)C(=O)Nc1ccc(-c2nnc(-c3ccco3)o2)cc1 (stereo not drawn) | - | 16.7 | - | - | -
Cc1ccc(Oc2nccc(-c3ccc(Cl)cc3)n2)cc1 | - | - | - | - | -
O=C(Nc1nc(-c2ccccn2)cs1)c1ccc2c(c1)CCCC2 | - | . | . | . | .
Cc1cccc(OC(C)C(=O)NC2CCS(=O)(=O)C2)c1C (stereo not drawn) | - | - | - | - | -
O=C(c1cc(-c2ccc3c(c2)OCO3)on1)N1CCN(c2ccc(F)cc2)CC1 | - | - | - | - | -
